# This is a sample that favours compounds with a hit; in the whole collection about 4.1% have one here.
# hgDAF12 agonist – activates the H. glycines DAF-12 receptor ligand-binding domain; AID 687014; 1.8% of 370,000 active; HEK293 GAL4-hgDAF12 UAS-luciferase reporter, agonist luminescence; normalized to butyrate control; activation, % at 6.8 µM;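 active = activation above a cutoff set at the mean of all screened compounds plus 3 SD, cut at about 10% in these data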;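 note: 0% = DMSO wells and 100% = sodium butyrate wells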
# hcDAF12 agonist – activators of H. contortus DAF-12 nuclear receptor | HEK293 hcDAF-12 lit1-tk-luc reporter, luminescence; 0% DMSO, 100% Δ7-dafachronic acid | activation, % at 6.8 µM | 1.4% of 370,000 active | AID 652067;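 active = activation above the mean of all tested compounds plus 3 SD, cut at about 5.5% in these data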;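 note: 100% = response to 3 µM Δ7-dafachronic acid high control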
# DAX1 inh-1 – inhibitors of human orphan nuclear receptor DAX1 (NR0B1) | 0.99% of 340,000 active | AID 504766 | inhibition, % at 6.75 µM | HEK293 Gal4-DAX1 luciferase reporter, luminescence | P51843;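 active = inhibition above the mean over all tested compounds plus 3 SD, cut at about 4.2% in these data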;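 note: 0% = DAX1-transfected cells with DMSO and 100% = empty-vector control cells with DMSO; inhibition shows as a rise in luminescence from relieved DAX1 repression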
# Target sequence (P51843 207-470 limits assumed): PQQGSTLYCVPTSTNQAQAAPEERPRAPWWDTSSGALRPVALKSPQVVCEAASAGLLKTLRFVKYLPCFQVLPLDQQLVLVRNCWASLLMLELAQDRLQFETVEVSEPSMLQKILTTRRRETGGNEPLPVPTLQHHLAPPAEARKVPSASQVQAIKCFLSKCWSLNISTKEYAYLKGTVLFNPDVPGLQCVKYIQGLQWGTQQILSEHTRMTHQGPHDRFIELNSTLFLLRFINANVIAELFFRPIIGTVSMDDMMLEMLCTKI
# DAX1 inh-2 – blocks DAX1 repression of SF-1 activated StAR promoter; 1.1% of 370,000 active; AID 652010; inhibition, % at 6.8 µM; HEK293T StAR-luciferase reporter, SF-1/DAX-1 repression relief;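 active = inhibition above the mean over all tested compounds plus 3 SD, cut at about 3.6% in these data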;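 note: 0% = DAX-1 cells with DMSO and 100% = cells lacking DAX-1 with DMSO; higher inhibition means more luminescence from relief of DAX-1 repression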
# ssDAF-12 act – activates DAF-12 receptor from parasite S. stercoralis; HEK293 ssDAF-12/GRIP1 lit1-tk-luc reporter, luminescence; % of 3 µM dafachronic acid response; activation, % at 6.8 µM; 1% of 370,000 active;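 active = activation above the mean over all tested compounds plus 3 SD, cut at about 0.9% in these data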;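 note: 0% = DMSO-only wells and 100% = 3 µM delta7-dafachronic acid wells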
# hgDAF12 ag – hgDAF-12 agonism, confirmation assay. AID 743050. activation, % at 6.8 µM. shares compounds with hgDAF12 agonist. 80% of 3,300 active. HEK293 GAL4-hgDAF12 luciferase reporter, agonist mode; percent of butyrate response;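 active = mean activation over triplicate wells above the hit cutoff derived from the earlier primary screen, cut at about 11% in these data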;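 note: 0% = DMSO low control and 100% = 2 mM sodium butyrate high control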
# LXRb DAF12 ctr – LXR-beta agonism as DAF-12 counter-screen. shares compounds with hgDAF12 agonist. activation, % at 6.8 µM. HEK293 Gal4-LXR luciferase reporter, 24 h. 3,300 tested, under 10 active;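 active = mean activation of the triplicate above a set limit carried over from the primary screen, none filed active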
# Active calls of the source: *; nt = not tested or not shown.
SMILES,hgDAF12 agonist,hcDAF12 agonist,DAX1 inh-1,DAX1 inh-2,ssDAF-12 act,hgDAF12 ag,LXRb DAF12 ctr
CCCCCCCCN1C(=O)[C@@H](CC(=O)N2CCC(c3ccccc3)CC2)C[C@@]2(C(=O)OC)C1=C[C@H](COCc1ccccc1)O[C@@H]2C,1.8,-0.3,nt,-0.3,-0.8,nt,nt
COC(=O)[C@]12C[C@H](CC(=O)N3CCSCC3)C(=O)N(Cc3cccc4ccccc34)C1=C[C@H](C(C)(C)C)O[C@@H]2C,2.6,-2.2,nt,-1.4,-0.2,nt,nt
Cc1cc(C(=O)NCCc2ccccc2)ccc1[N+](=O)[O-],13.3*,5.5,2.7,3.1,0.2,11.8*,0.5
Cc1cc(N2CCC(C)CC2)nc2ccccc12,1.3,-0.1,nt,nt,-0.5,nt,nt
COC(=O)[C@]12C[C@H](CC(=O)N3CCCC3)C(=O)N(Cc3cccc4ccccc34)C1=C[C@H](COCc1ccccc1)O[C@@H]2C,2.9,-2.8,nt,-0.1,-1.4,nt,nt
COC(=O)CC#C[C@H](C)[C@@H](NS(C)(=O)=O)C(C)(C)COCc1ccccc1,3.3,0.3,nt,-0.8,-0.5,nt,nt
COc1ccc(-c2cc(C(=O)N3CCCC3)no2)cc1,13.6*,4.7,-1.8,1.7,0.1,10.0,0.6
Cc1ccccc1CS(=O)(=O)Cc1ccc(C(=O)Nc2ccc(F)cc2)o1,-7.5,-5.7,nt,-3.7,-2.0,nt,nt
Cc1ccc(-c2nc3ccc(C)cn3c2Cc2cccc(F)c2)cc1,14.7*,3.5,nt,3.6*,0.0,5.1,0.2
Cc1ccc(/C=C/c2nnc(-c3cccs3)o2)cc1,15.5*,2.9,-0.3,4.4*,-0.2,16.4*,0.8
CCc1ccccc1-c1cc(C(C)=O)c2n(c1=O)CCC2,3.2,1.2,nt,-0.3,-0.8,nt,nt
CCOC(=O)N/N=C\c1ccccc1OC/C=C/c1ccccc1,14.3*,0.9,0.1,-1.9,-0.5,8.4,0.2
Cc1ccc(N=Nc2cc(C)ccc2O)c(C)c1,1.9,0.8,-1.6,1.0,-0.1,nt,nt
O=C(/C=C/c1ccc(-c2ccccc2)cc1)NC1=NCCS1,17.6*,3.6,nt,nt,-0.4,13.5*,0.4
CCOc1ccc(-n2c(SCc3cccc4ccccc34)nnc2-c2ccc(C)cc2)cc1,-3.3,-5.4,nt,-2.4,-2.5,nt,nt
O=C(Nc1ccccc1C(=O)N/N=C/c1ccncc1)c1ccccc1,14.2*,2.6,-1.8,0.5,-0.2,12.0*,0.2
CCOC(=O)[C@]12CCCCC/C=C\1N(CCc1ccc(Cl)cc1)C(=O)[C@H]2CC(=O)NCc1cccc(C(F)(F)F)c1,-0.8,-3.1,nt,-1.1,-0.9,nt,nt
CCCNS(=O)(=O)c1cc(CN2C(=O)c3cccnc3C2=O)ccc1OC,-0.5,-0.3,-0.8,0.1,-1.2,nt,nt
CCOC(=O)c1ccc2nc3c(cc2c1)CCS3,15.6*,1.7,0.9,0.2,0.2,11.3*,0.4
COC(=O)[C@]12C[C@H](CC(=O)NCc3ccc(C)o3)C(=O)N(Cc3ccccc3)C1=C[C@H](C(C)C)O[C@@H]2C1CC1,-0.7,1.3,nt,-0.5,-1.3,nt,nt
O=[N+]([O-])c1cccc(-c2ccc(C(=S)N3CCOCC3)o2)c1,18.0*,5.2,2.9,3.0,0.1,15.9*,0.7
Cc1cccc(/C(N)=N/OC(=O)c2cccnc2)c1,20.4*,4.8,1.9,3.4,1.1*,11.3*,0.6
CCC/C(=N\NC(=O)C1CC1)c1ccccc1,1.4,-0.8,nt,0.3,-1.3,nt,nt
O=C(CSc1nc2ccccc2nc1N1CCOCC1)NCc1ccc(Cl)cc1Cl,2.2,0.7,nt,-0.8,-1.6,nt,nt
C=CCN1C(=O)[C@@H](CC(=O)NCc2ccccc2)[C@]2(C(=O)OC)CCCCC=C12,0.7,-0.5,nt,0.7,-1.0,nt,nt
Cc1cc(C(=O)NCCCN(C)C)c2ccccc2n1,0.4,-0.7,1.8,-0.2,-1.1,nt,nt
CCOC(=O)c1nn(-c2ccc(C)cc2)cc1O,9.8,2.6,0.5,2.6,0.0,nt,nt
CN(C)c1ccc(/C=N/N=C/c2ccccc2O)cc1,15.6*,3.7,3.7,2.7,1.9*,6.0,1.0

# Screening results deposited in PubChem BioAssay by The Scripps Research Institute Molecular Screening Center.
